# Measured values published in publication PMC5540273 (PLoS ONE, 2017).
# Tests used:
# Conditions in all cases: concentration: 1 μM, replicates: in singlicate; n = 1
# ERK8 = tested on: T1, ERK8
# T1 construct: gene MAPK15
# ERN1 = tested on: ERN1
# FAK = tested on: T2, FAK
# T2 construct: gene PTK2
# FER = tested on: FER
# FES = tested on: FES
# FGFR1 = tested on: FGFR1
# FGFR2 = tested on: FGFR2
# FGFR3 = tested on: FGFR3
# FGFR4 = tested on: FGFR4
# FGR = tested on: FGR
# FLT1 = tested on: FLT1
# FLT3-autoinhibited = tested on: FLT3-autoinhibited
# FLT3 = tested on: FLT3
# FLT4 = tested on: FLT4
# FRK = tested on: FRK
# FYN = tested on: FYN
# GAK = tested on: GAK
# GCN2(Kin.Dom.2,S808G) = tested on: T3, GCN2(Kin.Dom.2,S808G)
# T3 construct: gene EIF2AK4
# GRK1 = tested on: GRK1
# GRK2 = tested on: T4, GRK2
# T4 construct: gene ADRBK1
# 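Also: KINOMEscan kinase panel screen.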
SMILES,%Inh (ERK8),%Inh (ERN1),%Inh (FAK),%Inh (FER),%Inh (FES),%Inh (FGFR1),%Inh (FGFR2),%Inh (FGFR3),%Inh (FGFR4),%Inh (FGR),%Inh (FLT1),%Inh (FLT3-autoinhibited),%Inh (FLT3),%Inh (FLT4),%Inh (FRK),%Inh (FYN),%Inh (GAK),"%Inh (GCN2(Kin.Dom.2,S808G))",%Inh (GRK1),%Inh (GRK2)
COC(=O)c1cccc(NC(=O)NC2CCN(c3ccnc(Nc4ccc(F)cc4)n3)C2)c1 (stereo not drawn) [GSK1379725],0%,0%,0%,0%,0%,0%,4%,4%,9%,12%,24%,0%,0%,0%,13%,15%,0%,0%,5%,0%
COc1ccc2cc(-c3nc(-c4ccccc4C(C)C)[nH]c3-c3ccncc3)ccc2c1 [SB-660566],0%,14%,0%,0%,0%,0%,12%,13%,20%,21%,19%,4%,0%,22%,8%,12%,40%,4%,0%,0%
CS(=O)(=O)CCNCc1nc(-c2ccc3ncnc(Nc4ccc(OCc5ccccc5)c(Cl)c4)c3c2)cs1.Cl [GW582764],0%,0%,0%,0%,0%,0%,0%,0%,0%,18%,5%,0%,0%,0%,2%,0%,0%,0%,0%,0%
COc1ccc(Nc2nccc(NCCNC(=O)Nc3cc(C)ccc3C)n2)cc1 [GSK1379899],43%,0%,0%,17%,4%,11%,15%,0%,0%,14%,29%,2%,0%,8%,0%,0%,0%,4%,0%,0%
COc1cccc(NC(=O)Nc2ccc(C)c(-c3ccc(C(=O)Nc4ccncc4)cc3)c2)c1 [GSK1398474],1%,1%,13%,42%,12%,9%,0%,28%,3%,32%,37%,0%,25%,41%,10%,25%,0%,0%,28%,0%
CC(=O)c1cccc(NC(=O)NC2CCN(c3ccnc(Nc4ccc(F)cc4)n3)C2)c1 (stereo not drawn) [GSK1379710],0%,19%,0%,3%,0%,0%,0%,6%,11%,0%,27%,11%,0%,12%,0%,27%,5%,0%,0%,10%
Cc1ccc(NC(=O)c2ccc(Cl)cc2)cc1-c1ccc(C(=O)Nc2ccncc2)cc1 [GSK1398467],0%,0%,0%,24%,0%,0%,0%,7%,18%,40%,37%,0%,0%,2%,30%,0%,1%,0%,0%,0%
Cc1c(Cn2c3ccccc3n3c(=O)cc(N4CCOCC4)nc23)cccc1C(F)(F)F [GSK2306394],26%,10%,0%,6%,0%,4%,2%,0%,0%,0%,27%,17%,11%,18%,0%,20%,18%,5%,0%,0%
Nc1ncnc2occ(-c3ccc4c(c3)CCN4C(=O)Cc3cc(F)ccc3F)c12 [GSK2645446],0%,0%,0%,8%,0%,0%,0%,17%,1%,16%,6%,0%,0%,1%,0%,0%,0%,0%,0%,0%
Cc1nccc(-c2c(-c3ccc(F)cc3)ncn2CCCN2CCOCC2)n1.Cl [SB-282975],9%,0%,35%,26%,12%,38%,22%,33%,0%,0%,21%,19%,6%,23%,2%,9%,9%,0%,78%,0%
CC(C)c1ccc(O)cc1Nc1ccnc2ccc(C(F)(F)F)cc12 [GW482059],17%,8%,0%,14%,0%,10%,2%,5%,57%,9%,21%,9%,1%,10%,9%,20%,0%,0%,0%,14%
Cc1ccc(NC(=O)Nc2ccc(Cl)c(C(F)(F)F)c2)cc1-c1ccc(C(=O)Nc2ccncc2)cc1 [GSK1398470],0%,25%,0%,22%,15%,0%,12%,23%,11%,19%,23%,0%,27%,0%,42%,44%,14%,15%,0%,0%
FC(F)(F)c1ccccc1-c1cc(-c2c[nH]nc2-c2ccccn2)ccn1 [GW679396],0%,10%,0%,15%,0%,4%,0%,0%,0%,12%,18%,0%,0%,0%,17%,0%,27%,0%,0%,0%
c1ccc(-c2ccnc3[nH]ccc23)cc1 [SB-693578],0%,11%,0%,0%,0%,0%,0%,7%,13%,2%,1%,8%,0%,8%,0%,0%,90%,0%,6%,0%
Cc1cccc2c(-c3ccncn3)c(-c3ccc(F)cc3)nn12 [GW515532],100%,1%,0%,8%,0%,15%,0%,0%,0%,1%,32%,12%,0%,10%,0%,1%,76%,18%,3%,0%
Cn1cncc1-c1cc2c(Nc3ccc(OCc4ccccc4)cc3)ncnc2cn1 [GW281179],0%,0%,0%,14%,0%,9%,19%,2%,12%,18%,19%,0%,0%,0%,6%,28%,0%,1%,0%,9%
CNc1nc(-c2ccc3c(N)n[nH]c3c2)cc(N2C[C@@H](C(=O)Nc3ccccc3)CC[C@H]2C)n1 [GSK2298859],0%,2%,0%,33%,0%,23%,0%,16%,0%,22%,35%,0%,0%,12%,0%,2%,0%,0%,100%,0%
CNC(=O)c1ccc(C)c(-n2c(C)cc(OCc3ccc(F)cc3F)c(Br)c2=O)c1,13%,0%,0%,18%,0%,0%,0%,0%,0%,0%,2%,0%,0%,0%,0%,0%,0%,0%,0%,4%
O=C(Nc1n[nH]c2cc(-c3ccsc3)ccc12)C1CC1 [SB-732932],92.4%,8%,6%,0%,0%,1%,0%,3%,0%,13%,14%,29%,75%,0%,0%,4%,28%,0%,0%,0%
Cc1c(Cn2c(C)c(C)n3c(=O)cc(N4CCOCC4)nc23)cccc1C(F)(F)F [GSK2328680],8%,9%,0%,15%,0%,0%,41%,6%,0%,20%,8%,0%,0%,0%,6%,2%,8%,0%,9%,0%
CCCCc1nn2ncccc2c1-c1ccnc(NC2CC2)n1 [GW684374],0%,0%,0%,0%,0%,0%,0%,5%,0%,7%,61%,0%,29%,0%,0%,23%,72%,0%,0%,0%
